According to PMC4336329 (PLoS ONE, 2015):
The campaign covered roughly 310,000 compounds. About 14,000 (4.5%) showed an effect of 50% or more. Effects have a minus sign here. The entries come from a sample that favours strong results as a whole.

The compounds below were run against human ether-à-go-go-related gene (hERG) potassium channel (human, UniProt Q12809) (assay: primary screen, population patch clamp on CHO cells stably expressing hERG; higher = less effect of the substance).
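Note: peak tail current of the secondary pulse compared with the same well before compound.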

Chain of human ether-à-go-go-related gene (hERG) potassium channel (Q12809 whole entry, looked up): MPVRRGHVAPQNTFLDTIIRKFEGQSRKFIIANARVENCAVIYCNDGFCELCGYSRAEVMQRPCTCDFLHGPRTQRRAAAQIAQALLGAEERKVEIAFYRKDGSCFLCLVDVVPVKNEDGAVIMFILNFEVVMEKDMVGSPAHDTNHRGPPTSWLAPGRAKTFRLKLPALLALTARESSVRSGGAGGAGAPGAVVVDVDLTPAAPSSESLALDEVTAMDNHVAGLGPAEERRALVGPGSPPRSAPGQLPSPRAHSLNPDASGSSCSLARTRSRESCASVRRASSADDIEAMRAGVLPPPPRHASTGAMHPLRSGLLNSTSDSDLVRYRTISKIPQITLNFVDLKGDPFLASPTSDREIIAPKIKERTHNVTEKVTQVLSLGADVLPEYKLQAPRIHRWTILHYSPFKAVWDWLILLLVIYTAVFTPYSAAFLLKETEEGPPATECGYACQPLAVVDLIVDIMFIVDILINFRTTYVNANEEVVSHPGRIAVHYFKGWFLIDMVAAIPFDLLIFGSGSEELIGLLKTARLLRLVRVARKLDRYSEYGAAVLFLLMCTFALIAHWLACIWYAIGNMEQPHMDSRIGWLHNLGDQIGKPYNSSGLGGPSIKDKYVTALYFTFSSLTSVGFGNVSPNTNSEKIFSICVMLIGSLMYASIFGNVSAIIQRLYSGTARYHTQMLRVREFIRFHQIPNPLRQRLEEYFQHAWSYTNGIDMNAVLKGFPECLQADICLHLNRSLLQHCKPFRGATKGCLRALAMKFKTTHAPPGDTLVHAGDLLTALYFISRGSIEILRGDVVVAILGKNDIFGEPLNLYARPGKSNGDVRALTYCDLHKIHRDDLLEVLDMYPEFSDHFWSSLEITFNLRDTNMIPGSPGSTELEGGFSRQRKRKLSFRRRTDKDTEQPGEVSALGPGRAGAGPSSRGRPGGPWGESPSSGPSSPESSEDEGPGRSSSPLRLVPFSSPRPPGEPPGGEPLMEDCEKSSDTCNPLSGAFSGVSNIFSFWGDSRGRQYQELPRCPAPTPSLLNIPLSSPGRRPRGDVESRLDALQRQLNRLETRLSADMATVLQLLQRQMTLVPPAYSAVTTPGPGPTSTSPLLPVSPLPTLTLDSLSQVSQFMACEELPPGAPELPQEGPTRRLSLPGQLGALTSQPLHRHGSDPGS

| SMILES | hERG current change (%, negative = inhibition) at 10uM |
| --- | --- |
| CCN1CCN(C(=O)c2cc3c(s2)-c2ccccc2S(=O)(=O)C3)CC1 | -11.2% |
| COc1ccc(S(=O)(=O)N2CCOCC2)cc1NC(=O)COc1ccccc1OC | 22.3% |
| c1ccc(CSc2nnc3ccc(-c4ccncc4)nn23)cc1 | -58.3% |
| CC1CCCN(C(=O)c2nn(C)c3c2CSc2ccccc2-3)C1 (centres unmarked) | -11.7% |
| C=CCN(CC=C)C(=S)NCCc1ccc(OC)c(OC)c1 | -3.41% |
| CCCc1cc(=O)[nH]c(SCC(=O)Nc2nonc2N)n1 | -5.4% |
| O=C(/C=C/c1ccccc1)N1CCN(c2c(Cl)cccc2[N+](=O)[O-])CC1 | -20.8% |
| O=C(CCC(=O)c1ccc(F)cc1)NC1CCCN(Cc2ccccc2F)C1 (centres unmarked) | -19.4% |
| C=CCn1cccc(C(=O)Nc2ccc(C)c(Cl)c2)c1=O | 10% |
| CCCCn1c(=N)n(CC(O)COc2cccc(C)c2)c2ccccc21.Cl (centres unmarked) | -72.6% |
| c1ccc2c(c1)OCC(CNc1ncnc3sccc13)O2 (centres unmarked) | -20.9% |
| Cc1nn(CC(=O)NCC(C)c2ccccc2)c(=O)c2cc3occc3n12 (centres unmarked) | -3.5% |
| CN1CCC(=NNC(=O)c2ccc(N(Cc3ccc(Cl)cc3)S(C)(=O)=O)cc2)CC1 | -38% |
| O=C(O)C1CCN(C(=O)c2ccco2)CC1 | 9.94% |
| OCCCc1nc2ccccc2n1CCCCOc1ccccc1 | -57.2% |
| Cc1cc2c(cc1S(=O)(=O)CCC(=O)NC1CCCCC1C)OCC(=O)N2 (centres unmarked) | -53% |
| CCOC(=O)CNC(=O)c1sc2ncnc(N3CCc4ccccc4C3)c2c1C | -36.6% |
| FC(F)(F)c1cccc(N2CCN(c3nnnn3-c3ccccc3)CC2)c1 | -25.3% |
| CCOC(=O)C1(Cc2ccc(Cl)cc2)CCN(Cc2cnc(N)nc2)CC1 | -74.7% |
| Brc1ccccc1OCCCCCN1CCCC1 | -33.9% |
| CC1CCN(CCCCOc2ccc(Cl)cc2)CC1.O=C(O)C(=O)O | -71.7% |
| COCCn1c(-c2ccc(Br)cc2)csc1=Nc1cccnc1 | -14.2% |

| SMILES | hERG current change (%, negative = inhibition) at 10uM |
| --- | --- |
| CC(C)n1c(CN2CCN(Cc3ccccc3)CC2)nc2ccccc21 | -14.4% |
| CC1CN(S(=O)(=O)c2cccc(C(=O)N(CCc3ccccc3)Cc3ccccc3)c2)CC(C)O1 (centres unmarked) | -7% |
| CCN(CC(=O)NC1CCS(=O)(=O)C1)S(=O)(=O)c1ccccc1 (centres unmarked) | 7.7% |
| Cc1cc(C(=O)Nc2ccc(C(=O)O)cc2)c(C)o1 | 23.9% |
| CNC(=O)CSCc1c(F)cccc1Cl | 17.8% |
| CN(Cc1ccccc1)S(=O)(=O)c1ccc(NS(C)(=O)=O)cc1 | -55.5% |
| CC1(C)C2CCC(C2)C1(C)NC(=O)C[N+](C)(C)C.[Cl-] (centres unmarked) | 12.6% |
| CSc1ccc(CN(C)C(=O)CNC(=O)CNS(=O)(=O)c2ccc(C)c(C)c2)cc1 | -24.1% |
| Cc1ccc(OCC(O)CN2CCOCC2)cc1C.Cl (centres unmarked) | 17.7% |
| CCn1c(O)c(/C(C)=N/N2CCCCC2c2cccnc2)c(=O)[nH]c1=S (centres unmarked) | -55.2% |
| COc1ccc2[nH]c(=O)c(CN(Cc3cccs3)C(=S)Nc3ccccc3)cc2c1 | 16.7% |
| CCOC(=O)c1ccc2nc(NC(NC(C)=O)(C(=O)OC)C(F)(F)F)sc2c1 (centres unmarked) | 13.6% |
| S=C(Nc1ccccc1)Nc1nccs1 | 24.4% |
| NC(=O)c1ccc(NC(=O)COC(=O)C(Cc2ccccc2)NC(=O)c2ccccc2)cc1 (centres unmarked) | -53% |
| Cc1ccsc1C(=O)C1CCCN(Cc2cnc(N3CCCC3)s2)C1 (centres unmarked) | -15.3% |
| COc1ccc2nc(NC(=O)C34CC5CC(CC(NC(C)=O)(C5)C3)C4)sc2c1 | -11.1% |
| O=C(/C=C/c1ccccc1Cl)N1CCCN(C(=O)/C=C/c2ccccc2Cl)CC1 | -26.1% |
| Cc1ccc(OCCCCN2CCCCC2)c(C)c1 | -24.6% |
| CCCCNC(=O)N1CCCC(N(C)CCc2ccc(OC)c(OC)c2)C1 (centres unmarked) | -67.8% |
| O=C(CCc1nnc2n(CCc3ccccc3)c(=O)c3ccccc3n12)NCCCN1CCCCC1 | -77.6% |
| O=C(CSc1ccc2nnc(-c3cccs3)n2n1)N1CCCC1 | -43.4% |
| Cc1ccc(N2C(=O)CC(Cc3cccc(C)c3)C2=O)cc1 (centres unmarked) | 9.39% |
